Screening results as filed in PubChem.
USP2a block – blocks human ubiquitin-specific protease USP2a. Potency, µM (series often up to 38.3 µM), actives largely listed as inhibitors. O75604. USP2 core, Ub-CHOP2 coupled fluorogenic reporter, 485/531. hit rate 0.01% among 330,000
Target sequence (O75604 whole entry, looked up): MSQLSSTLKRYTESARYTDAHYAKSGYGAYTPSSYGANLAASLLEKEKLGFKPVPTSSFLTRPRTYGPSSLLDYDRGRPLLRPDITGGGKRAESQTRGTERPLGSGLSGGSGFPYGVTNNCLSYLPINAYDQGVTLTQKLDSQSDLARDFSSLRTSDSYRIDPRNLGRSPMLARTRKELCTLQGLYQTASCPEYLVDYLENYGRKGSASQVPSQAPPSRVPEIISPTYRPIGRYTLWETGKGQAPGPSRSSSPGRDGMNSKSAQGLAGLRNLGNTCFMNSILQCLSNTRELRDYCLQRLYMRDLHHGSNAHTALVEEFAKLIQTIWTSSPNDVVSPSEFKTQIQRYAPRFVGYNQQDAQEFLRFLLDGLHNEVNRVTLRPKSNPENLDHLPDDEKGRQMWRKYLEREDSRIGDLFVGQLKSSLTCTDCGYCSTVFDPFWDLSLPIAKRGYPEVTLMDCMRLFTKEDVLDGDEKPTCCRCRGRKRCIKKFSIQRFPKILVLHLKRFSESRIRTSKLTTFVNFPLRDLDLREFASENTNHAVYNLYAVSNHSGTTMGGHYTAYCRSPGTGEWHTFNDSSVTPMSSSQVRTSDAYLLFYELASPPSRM
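Cell-free coupled assay: 10nM USP2 core preincubated 30min RT with compound in Tris-HCl pH 8.0/CaCl2/CHAPS buffer, then 25nM Ub-CHOP2 and 25nM reporter substrate; fluorescence (Ex 485/Em 531) read after 60min RT, normalized to NEM inhibition, concentration-response curves fitted.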
IL-1B inflam inh – blocks inflammasome-driven IL-1 beta release | THP-1 LPS/ATP IL-1B secretion, AlphaLISA, 16 h; stronger effect = lower value | activity change, % at 57.5 µM | hit rate 4.7% among 360,000; in the data active = activity change below about -50%; inconclusive = mostly about -30% to -49%
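THP-1 cells pretreated 1 hr with compounds (up to 57.5 uM final), then stimulated with LPS (250 ng/mL final) plus ATP (1.25 mM final); secreted IL-1B measured by AlphaLISA after 16 hr, decreased signal indicating inhibition.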
ATXN viability – reduces viability in counter-screen for ATXN expression inhibitors; S2 cells (HEK-293 line with an ATXN2-luciferase reporter) viability, CellTiter-Fluor protease fluorescence, 24 h; Potency, µM (doses to about 56.7 µM), most hits filed as cytotoxic; hit rate 0.49% among 400,000; also: nearly all actives have a fitted effect of over 40% in size
ATXN2 expr inh – reduces ATXN2 reporter expression in HEK-293 cells; HEK-293 ATXN2-luciferase reporter, luminescence, 24 h; Potency, µM (top dose mostly 57 µM), hits mostly inhibitors; hit rate 0.72% among 360,000; AID 1745845; also: nearly all actives have a fitted effect of over 55% in size
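qHTS (up to 57 uM final) was run with 24 h compound exposure of reporter cells at 37 °C. Each well was multiplexed: SteadyGlo luminescence measured ATXN2-luciferase expression after a fluorogenic Gly-Phe-AFC viability readout (25 uM final).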
USP1 inh – USP1/UAF1 (human) deubiquitinase inhibition. hit rate 0.23% among 390,000. recombinant USP1/UAF1, Ub-Rhodamine cleavage fluorescence. AID 743255. O94782. Potency, µM (titrated, usually from 57.1 µM), most hits filed as inhibitors; also: nearly all actives have a fitted effect of over 60% in size
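Step one: compound is pinned into 1nM USP1/UAF1 in HEPES pH 7.8 buffer with TCEP. Step two: 15 min room-temperature incubation. Step three: Ub-Rho (150nM final) starts cleavage, tracked by fluorescence over six one-minute reads.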
Numbers stand for hits; – = inactive; ? = inconclusive; · = no result shown. The list is not random: actives were taken first. Their share in the collection is about 4.8%. Unless noted, calls follow the shape of the dose curve; as a rule, active = well fitted curve in the direction sought with a large enough effect; inconclusive = small, poorly fitted or top-dose-only effect, or another doubt; inactive = no such curve, though single readings can be large; an effect the other way counts as inactive or inconclusive.

SMILES	USP2a block	IL-1B inflam inh	ATXN viability	ATXN2 expr inh	USP1 inh
Clc1ccc(OCc2nc3ccccc3n2Cc2ccccc2)c(Cl)c1	·	·	?	–	–
COc1cc(C(=O)N(Cc2cc3ccc(C)cc3nc2N(C)C)C2CC2)cc(OC)c1OC	·	·	–	·	·
O=C(C=CC=Cc1ccc2c(c1)OCO2)N1CCCCC1	·	·	·	–	·
CCN(CC)CCCNC(=O)c1cc(Nc2ccc(OC)cc2)nc2ccccc12	–	-60.4	–	–	–
O=C(C1CCC1)N1CCc2cc(S(=O)(=O)NCCc3ccccc3)ccc21	·	·	–	–	–
CCN1CCN(c2ccc(Nc3cc(N(C)C(=O)Nc4c(Cl)c(OC)cc(OC)c4Cl)ncn3)cc2)CC1	·	·	·	–	·
Cc1cccc(NC(=O)CNC(=O)c2ccc(S(=O)(=O)NCc3ccco3)cc2)c1C	·	–	–	·	?
CCC(=O)Nc1ccc2nc(SCCOc3ccc(C)cc3OC)sc2c1	·	·	?	–	–
O=C1CC(c2nc3ccccc3n2CCCCOc2ccccc2)CN1c1ccccc1Cl (stereo not given)	·	·	28µM	?	?
Oc1ccc(C2N=C(c3ccccc3)NC(c3ccccc3)=N2)cc1	–	–	–	–	–
CC1(Oc2ccc(-n3ccnc3)cc2)CCN(Cc2cccn2-c2nccs2)C1 (stereo not given)	·	–	?	–	·
CCc1ccc(OCC(O)CN2CCN(c3ccccc3)CC2)cc1 (stereo not given)	–	–	–	–	–
C(#CCN1CCCC1)CC(c1ccccc1)c1ccccc1	–	-64	?	?	–
O=C(Cc1c(F)cccc1Cl)Nc1ccccc1-c1ccccc1	–	–	–	–	–
OCCN1CCN(c2ncnc3c2sc2nc(N4CCOCC4)c4c(c23)CCC4)CC1	–	-77	–	–	–
O=C(c1cncs1)N(Cc1cc2cc3c(cc2nc1N1CCOCC1)CCC3)CC1CCCO1 (stereo not given)	·	·	–	·	·
Cc1ccc(S(=O)(=O)N2CCN(C(=O)COC(=O)c3nc(Cl)ccc3Cl)CC2)c(C)c1	·	–	?	·	–
COc1ccc(/C=C/C(=O)c2ccc3ccccc3c2O)cc1CN1CCOCC1	–	-67	·	–	–
CCc1nc(SC)ncc1C(=O)NCc1cccc(Br)c1	·	·	–	–	–
COc1ccc(CNC(=O)Nc2ccc3c(c2)c(=O)n(C)n3Cc2cccc(C(F)(F)F)c2)cc1	·	–	–	–	·
O=C(Nc1ccccc1)C1C2/C=C\CCCCC21 (stereo not given)	–	-50.2	–	·	–
O=C(CCCN1C(=O)/C(=C/c2cccs2)SC1=S)Nc1cccc(O)c1	–	-94	?	–	–
COc1ccc(CNC(=O)C2CCN(S(=O)(=O)c3ccc(F)cc3)CC2)cc1	·	·	–	–	–
Cc1c(NC(=O)[C@@H](NC(=O)c2ccc(Cl)c([N+](=O)[O-])c2)C(C)C)c(=O)n(-c2ccccc2)n1C	–	-94	–	–	–
Cc1ccc(N2CC(C(=O)N3CCC(C(=O)Nc4cccc(Br)c4)CC3)CC2=O)cc1 (stereo not given)	–	?	–	–	–
SMILES	USP2a block	IL-1B inflam inh	ATXN viability	ATXN2 expr inh	USP1 inh
O=c1c2cn[nH]c2nc(SCc2c(F)cccc2F)n1-c1ccc(Cl)cc1	–	-74	–	–	–
O=C(Nc1ccc(F)cc1)N1CCN(c2nc3ccccc3s2)CC1	–	-53.3	–	–	–
FC(F)(F)c1cccc(Cn2c3[n+](c4ccc(C(F)(F)F)cc42)CCCCC3)c1	–	-77	–	–	–
Cc1nn(-c2ccccc2)c(C)c1CC(=O)NCC1Cc2cc(-c3cncnc3)ccc2O1 (stereo not given)	·	·	–	·	·
O=C(NCc1cccnc1)C12CC3CC(CC(Cl)(C3)C1)C2	–	–	–	–	–
CC(C(=O)NCc1ccccc1)N(Cc1ccccc1Cl)C(=O)c1snc(C(N)=O)c1N (stereo not given)	–	-75	–	–	–
COc1ccccc1-c1nnc(SCC(=O)Nc2ccc(Cl)cc2Cl)o1	–	–	–	–	–
O=C(Nc1ccc2nc(-c3ccco3)c(-c3ccco3)nc2c1)N1CCN(c2ccccn2)CC1	?	-57	–	–	–
CCCCOCCCNC(=O)C[C@@H]1C[C@@]2(C(=O)OCC)CCC=C2N(Cc2cccc3ccccc23)C1=O	·	-67	?	?	·
CCOc1ccc2nc(SCCNS(=O)(=O)c3ccccc3)sc2c1	–	-68	–	–	–
